Assay [1] has as its target Transcription factor E2F1 (Homo sapiens) (UniProt Q01094). The assay can be described thus: ATG_E2F_CIS: Attagene CIS-FACTORIAL HepG2 Assay for human E2F Transcription Factor 1 (AID 2282935). The following applies: HepG2 Attagene cis-reporter, E2F reporter RNA transcripts; actives raise or lower the signal. Put shortly:
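Cis-element reporter mRNA induction in transiently transfected HepG2, 24 h exposure. Activity fitted in both directions relative to DMSO negative control.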

A short description of assay [2]: ATG_M_61_CIS: Attagene CIS-FACTORIAL HepG2 Assay for M61 Transcription Factor (Internal Marker) (AID 2282937). Particulars: HepG2 Attagene CIS-FACTORIAL M61 internal marker reporter; actives raise or lower the signal. Put shortly:
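Using transiently transfected HepG2 liver cells, reporter transcript levels were assessed 24 h post-dosing by RT-PCR and capillary electrophoresis. Changes in either direction were fitted relative to DMSO controls.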

Assay [3] can be described thus: ATG_EGR_CIS: Attagene CIS-FACTORIAL HepG2 Assay for human Early Growth Response 1 (EGR1) (AID 2282938). The following applies: HepG2 Attagene CIS-FACTORIAL EGR reporter mRNA; actives raise or lower the signal. The method, boiled down: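 Fluorescent capillary-electrophoresis signal of reporter cDNA fragments serves as read-out. HepG2 cells bear transiently transfected cis-promoter reporter units and are exposed 24 h; gain- or loss-of-signal is fitted against DMSO.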

A short description of assay [4]: ATG_M_19_CIS: Attagene CIS-FACTORIAL HepG2 Assay for M19 Transcription Factor (Internal Marker) (AID 2282939). The following applies: HepG2 Attagene CIS-FACTORIAL M19 internal marker reporter; actives raise or lower the signal. Put shortly:
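Readout: fluorescent reporter-transcript fragments by capillary electrophoresis after RT-PCR. Human HepG2 liver cells carried transfected MRTU constructs reporting endogenous transcription-factor activity; exposure 24 h. Gain or loss of signal fitted relative to DMSO.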

Assay [5] in a line: ATG_ERE_CIS: Attagene CIS-FACTORIAL HepG2 Assay for Estrogen Response Element (ERE) (AID 2282940). The following applies: HepG2 ERE cis-reporter, Attagene RNA transcript; actives raise or lower the signal. Put shortly: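 Readout: reporter mRNA induction by RT-PCR, FAM-labelled primer extension, HpaI digestion and capillary electrophoresis, 24 h after dosing transfected HepG2 cells. Endogenous transcription factors act on cis-element-regulated reporters. Gain or loss fitted against DMSO.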

The nature of assay [6]: ATG_Ets_CIS: Attagene CIS-FACTORIAL HepG2 Assay for human Erythroblast Transformation Specific (ETS) (AID 2282941). Particulars: HepG2 ETS cis-reporter transcription, actives raise or lower the signal. Put shortly: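 After transient cis-reporter transfection, HepG2 cells receive test chemical for 24 h. Reporter mRNA levels, measured by RT-PCR and capillary electrophoresis fluorescence, are analysed bidirectionally relative to the DMSO baseline.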

The target of assay [7] is Hepatocyte nuclear factor 3-beta (Homo sapiens) (UniProt Q9Y261). In words: ATG_FoxA2_CIS: Attagene CIS-FACTORIAL HepG2 Assay for human Forkhead box A2 (FOXA2) (AID 2282942). Particulars: HepG2 cis-reporter transcription factor activity, 24 h; actives raise or lower the signal. The method, boiled down: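 Fluorescence signal of reporter cDNA fragments, separated by capillary electrophoresis, reflects endogenous transcription factor activity in transfected HepG2 after 24 h. Both increases and decreases fitted against DMSO.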

Assay [8] can be described thus: ATG_FoxO_CIS: Attagene CIS-FACTORIAL HepG2 Assay for human Forkhead box O (FoxO) (AID 2282943). The following applies: HepG2 Attagene cis-reporter, FoxO element, mRNA; actives raise or lower the signal. Put shortly: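 Human hepatoma HepG2 cells carry transiently introduced reporter transcription units controlled by cis promoter elements. Chemical treatment lasted 24 h, and mRNA signal was compared with DMSO.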

The nature of assay [9]: ATG_GATA_CIS: Attagene CIS-FACTORIAL HepG2 Assay for human GATA Binding Protein (AID 2282944). The following applies: HepG2 GATA cis-element reporter, Attagene multiplex mRNA; actives raise or lower the signal. The method, boiled down:
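Read-out: fluorescent reporter mRNA fragments resolved by capillary electrophoresis after RT-PCR. Human liver HepG2 cells carried transiently transfected cis-regulated reporter constructs; chemicals incubated 24 h; gain or loss of signal fitted relative to DMSO.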

Assay [10] is described as follows: ATG_GLI_CIS: Attagene CIS-FACTORIAL HepG2 Assay for human Zinc Finger Protein GLI1 (AID 2282945). The following applies: HepG2, Attagene cis-factorial reporter mRNA, GLI element; actives raise or lower the signal. The method, boiled down: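 Bidirectional curve fits relative to DMSO, using reporter mRNA levels from RT-PCR plus capillary electrophoresis. Cells were HepG2 transiently carrying cis-regulated reporter constructs, harvested 24 h after dosing.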

Assay [11] addresses Bile acid receptor (Homo sapiens) (UniProt Q96RI1). The assay can be described thus: ATG_IR1_CIS: Attagene CIS-FACTORIAL HepG2 Assay for human Nuclear Receptor Subfamily 1 Group H Member 4 (NR1H4), IR1 submotif (AID 2282946). The following applies: IR1 reporter transcription, actives raise or lower the signal. Put shortly:
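Cells (human HepG2) carry transiently transfected cis-promoter reporter transcription units. Compounds are incubated 24 h, total RNA is reverse-transcribed and amplified, and labelled fragments are resolved by capillary electrophoresis. Curves use DMSO as baseline.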

The nature of assay [12]: ATG_GRE_CIS: Attagene CIS-FACTORIAL HepG2 Assay for human Glucocorticoid Response Elements (GRE) (AID 2282947). The following applies: HepG2 GRE cis-reporter, Attagene multiplex mRNA; actives raise or lower the signal. The method, boiled down: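 Transient MRTU transfection of human HepG2 liver cells; cis-regulated reporters report endogenous factors. 24 h dosing → RNA isolation → RT-PCR → 6-FAM primer extension → HpaI cut → CE fragment analysis. Bidirectional fit, DMSO negative control.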

Assay [13] is described as follows: ATG_ISRE_CIS: Attagene CIS-FACTORIAL HepG2 Assay for human Interferon Regulatory Factor 1 (IRF1) binding to an Interferon-Stimulated Response Element (ISRE) (AID 2282948). Particulars: HepG2 ISRE cis-reporter (Attagene), mRNA transcription readout; actives raise or lower the signal. The method, boiled down: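 Quantitation relies on labelled RT-PCR fragments separated by capillary electrophoresis. Human HepG2 cells bearing cis-promoter reporter constructs were treated 24 h; DMSO served as baseline for bidirectional fitting.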

Assay [14] is described as follows: ATG_M_32_CIS: Attagene CIS-FACTORIAL HepG2 Assay for M32 Transcription Factor (Internal Marker) (AID 2282949).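 Further: background control marker of the multiplexed CIS panel rather than a real target.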 The following applies: HepG2 Attagene cis-factorial M32 reporter, mRNA; actives raise or lower the signal. Put shortly: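 HepG2 cells transiently transfected with multiplexed cis-regulated reporter units, dosed 24 h. Reporter mRNA quantified by RT-PCR, 6-FAM labelling, HpaI digestion and capillary electrophoresis; bidirectional fit vs DMSO.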

Assay [15] is described as follows: ATG_M_06_CIS: Attagene CIS-FACTORIAL HepG2 Assay for M06 Transcription Factor (Internal Marker) (AID 2282950). The following applies: HepG2 Attagene CIS-FACTORIAL M06 internal marker reporter; actives raise or lower the signal. The method, boiled down:
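Terse: HepG2, transient MRTU transfection (FuGene 6), 24 h dosing; total RNA, oligo(dT) RT, PCR, FAM label, HpaI cut, capillary electrophoresis; bidirectional fit vs DMSO baseline; background-control endpoint.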

For assay [16], the target named is Hypoxia-inducible factor 1-alpha (Homo sapiens) (UniProt Q16665). In words: ATG_HIF1a_CIS: Attagene CIS-FACTORIAL HepG2 Assay for human Hypoxia Inducible Factor 1 (HIF1A) (AID 2282951). Particulars: HepG2 Attagene cis-factorial HIF1a reporter transcription; actives raise or lower the signal. The method, boiled down:
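Endogenous-TF cis reporter readout, human HepG2 cells, 24 h incubation; mRNA detected via RT-PCR and capillary electrophoresis fluorescence; DMSO-normalised bidirectional fitting.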

For assay [17], the target named is Hepatocyte nuclear factor 6 (Homo sapiens) (UniProt Q9UBC0). In words: ATG_HNF6_CIS: Attagene CIS-FACTORIAL HepG2 Assay for human Hepatocyte Nuclear Factor 6 (HNF6) (AID 2282952). The following applies: HepG2 Attagene cis-factorial HNF6 reporter transcription; actives raise or lower the signal. The method, boiled down:
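HepG2 cells transiently transfected with cis-element-driven multiple reporter transcription units, dosed 24 h; reporter mRNA quantified by RT-PCR, FAM primer extension, HpaI digestion and capillary electrophoresis; bidirectional fit versus DMSO baseline.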

Assay [18] concerns the target Heat shock factor protein 1 (Homo sapiens) (UniProt Q00613). The assay can be described thus: ATG_HSE_CIS: Attagene CIS-FACTORIAL HepG2 Assay for human Heat Shock Transcription Factor 1 (HSE) (AID 2282953). Particulars: HepG2 HSE cis-reporter, Attagene RNA transcription; actives raise or lower the signal. The method, boiled down: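 Read-out: fluorescence of reporter-specific RT-PCR fragments separated by capillary electrophoresis. HepG2 carrying transfected cis-element reporter units; 24 h dosing; activity fitted in both directions relative to DMSO baseline.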

A short description of assay [19]: ATG_MRE_CIS: Attagene CIS-FACTORIAL HepG2 Assay for human Metal Responsive Element (MRE) (AID 2282954). The following applies: HepG2 MRE cis-reporter transcription, Attagene multiplex; actives raise or lower the signal. Put shortly: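 Transient MRTU transfection of HepG2 (FuGene 6); 24 h dosing; total RNA → oligo(dT) RT, PCR, 6-FAM primer extension, HpaI cut, CE. Bidirectional fit vs DMSO.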

Assay [20] in a line: ATG_E_Box_CIS: Attagene CIS-FACTORIAL HepG2 Assay for human Enhancer Box (E-box) (AID 2282936). The following applies: HepG2 E-box cis-reporter transcription, actives raise or lower the signal. Put shortly: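 Cells: HepG2 (human liver), transient MRTU transfection. Exposure 24 h. RNA → oligo(dT) RT → PCR → 6-FAM label → HpaI → CE. Activity fitted both directions relative to DMSO.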

Active and inactive are the calls of the source. How the source made its calls: active means hit-call score of the fitted dose curve at least 0.9, where 1 is the maximum; inactive means score below 0.9.

Chain of Heat shock factor protein 1 (Homo sapiens) (Q00613 whole entry, looked up, the tested form may be a part): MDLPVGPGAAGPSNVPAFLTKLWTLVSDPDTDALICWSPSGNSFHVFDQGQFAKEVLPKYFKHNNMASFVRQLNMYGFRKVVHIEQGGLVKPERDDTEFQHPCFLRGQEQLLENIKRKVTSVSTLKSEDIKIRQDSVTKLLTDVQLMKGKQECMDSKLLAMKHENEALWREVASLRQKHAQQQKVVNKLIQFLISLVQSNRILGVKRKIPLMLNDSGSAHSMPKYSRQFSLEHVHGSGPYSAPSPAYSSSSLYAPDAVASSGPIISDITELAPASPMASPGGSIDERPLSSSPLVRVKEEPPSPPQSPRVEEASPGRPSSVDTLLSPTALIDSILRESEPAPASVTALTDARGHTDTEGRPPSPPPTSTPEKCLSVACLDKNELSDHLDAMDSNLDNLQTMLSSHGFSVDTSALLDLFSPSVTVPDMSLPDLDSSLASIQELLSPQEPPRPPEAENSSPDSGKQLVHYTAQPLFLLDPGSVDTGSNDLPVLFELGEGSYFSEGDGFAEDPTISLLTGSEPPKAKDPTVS
Chain of Hypoxia-inducible factor 1-alpha (Homo sapiens) (Q16665 whole entry, looked up): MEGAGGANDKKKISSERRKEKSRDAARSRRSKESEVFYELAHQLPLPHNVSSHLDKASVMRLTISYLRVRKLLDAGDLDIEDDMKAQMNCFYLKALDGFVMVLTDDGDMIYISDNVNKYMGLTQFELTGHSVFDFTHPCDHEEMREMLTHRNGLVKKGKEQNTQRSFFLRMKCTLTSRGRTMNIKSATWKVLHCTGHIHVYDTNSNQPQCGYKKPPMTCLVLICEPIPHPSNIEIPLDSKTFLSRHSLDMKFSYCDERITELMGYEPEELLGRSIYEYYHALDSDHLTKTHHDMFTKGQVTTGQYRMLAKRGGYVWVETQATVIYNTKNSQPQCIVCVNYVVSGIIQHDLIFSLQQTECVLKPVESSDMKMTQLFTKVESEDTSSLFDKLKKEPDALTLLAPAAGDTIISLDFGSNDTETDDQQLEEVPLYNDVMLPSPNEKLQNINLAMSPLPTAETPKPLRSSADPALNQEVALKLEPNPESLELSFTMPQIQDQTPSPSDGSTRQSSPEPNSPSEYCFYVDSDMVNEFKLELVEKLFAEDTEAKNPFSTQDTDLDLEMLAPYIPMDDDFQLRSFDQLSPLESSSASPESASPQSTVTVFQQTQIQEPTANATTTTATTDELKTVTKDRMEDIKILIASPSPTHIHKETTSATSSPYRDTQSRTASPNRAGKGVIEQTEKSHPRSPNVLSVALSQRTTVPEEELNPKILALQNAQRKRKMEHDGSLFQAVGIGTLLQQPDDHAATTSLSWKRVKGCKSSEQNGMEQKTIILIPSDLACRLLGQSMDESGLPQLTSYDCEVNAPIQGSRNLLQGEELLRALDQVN
Chain of Hepatocyte nuclear factor 3-beta (Homo sapiens) (Q9Y261 whole entry, looked up, the tested form may be a part): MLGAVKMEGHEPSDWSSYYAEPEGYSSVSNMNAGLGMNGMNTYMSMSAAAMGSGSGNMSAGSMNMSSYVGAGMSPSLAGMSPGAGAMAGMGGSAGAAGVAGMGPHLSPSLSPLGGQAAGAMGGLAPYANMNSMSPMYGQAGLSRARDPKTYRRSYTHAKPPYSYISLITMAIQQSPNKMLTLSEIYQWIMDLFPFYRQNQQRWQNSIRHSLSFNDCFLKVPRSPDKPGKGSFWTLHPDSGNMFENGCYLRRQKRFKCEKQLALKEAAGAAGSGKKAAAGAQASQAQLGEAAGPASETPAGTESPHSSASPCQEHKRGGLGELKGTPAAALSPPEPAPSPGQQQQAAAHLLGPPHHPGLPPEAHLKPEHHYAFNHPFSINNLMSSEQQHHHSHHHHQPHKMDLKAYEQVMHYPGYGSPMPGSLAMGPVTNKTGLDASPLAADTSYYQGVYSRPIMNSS
Chain of Transcription factor E2F1 (Homo sapiens) (Q01094 whole entry, looked up): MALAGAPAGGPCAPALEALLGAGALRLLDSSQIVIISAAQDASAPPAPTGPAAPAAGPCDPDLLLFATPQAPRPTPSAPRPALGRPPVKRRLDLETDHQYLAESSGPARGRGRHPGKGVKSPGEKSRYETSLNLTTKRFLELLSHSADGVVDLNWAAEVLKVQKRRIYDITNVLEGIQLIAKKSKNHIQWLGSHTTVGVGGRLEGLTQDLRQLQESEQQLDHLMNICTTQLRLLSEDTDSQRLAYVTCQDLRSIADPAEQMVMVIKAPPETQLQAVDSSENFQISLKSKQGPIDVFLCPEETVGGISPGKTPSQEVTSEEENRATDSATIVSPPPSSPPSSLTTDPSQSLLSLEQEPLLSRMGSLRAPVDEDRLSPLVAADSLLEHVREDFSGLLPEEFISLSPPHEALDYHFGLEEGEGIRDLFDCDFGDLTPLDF
Chain of Hepatocyte nuclear factor 6 (Homo sapiens) (Q9UBC0 whole entry, looked up): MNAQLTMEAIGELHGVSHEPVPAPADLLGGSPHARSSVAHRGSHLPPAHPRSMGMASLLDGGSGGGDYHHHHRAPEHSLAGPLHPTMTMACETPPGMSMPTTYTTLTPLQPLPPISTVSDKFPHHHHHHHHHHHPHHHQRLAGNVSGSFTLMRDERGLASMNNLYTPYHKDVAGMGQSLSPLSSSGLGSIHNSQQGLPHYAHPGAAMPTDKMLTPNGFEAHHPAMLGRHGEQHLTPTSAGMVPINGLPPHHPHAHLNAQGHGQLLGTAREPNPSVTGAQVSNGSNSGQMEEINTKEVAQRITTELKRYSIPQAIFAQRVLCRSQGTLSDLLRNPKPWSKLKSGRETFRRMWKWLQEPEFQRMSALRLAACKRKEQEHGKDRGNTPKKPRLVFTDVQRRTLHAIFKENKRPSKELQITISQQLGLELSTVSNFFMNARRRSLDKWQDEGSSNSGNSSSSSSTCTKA
Chain of Bile acid receptor (Homo sapiens) (Q96RI1 whole entry, looked up, the tested form may be a part): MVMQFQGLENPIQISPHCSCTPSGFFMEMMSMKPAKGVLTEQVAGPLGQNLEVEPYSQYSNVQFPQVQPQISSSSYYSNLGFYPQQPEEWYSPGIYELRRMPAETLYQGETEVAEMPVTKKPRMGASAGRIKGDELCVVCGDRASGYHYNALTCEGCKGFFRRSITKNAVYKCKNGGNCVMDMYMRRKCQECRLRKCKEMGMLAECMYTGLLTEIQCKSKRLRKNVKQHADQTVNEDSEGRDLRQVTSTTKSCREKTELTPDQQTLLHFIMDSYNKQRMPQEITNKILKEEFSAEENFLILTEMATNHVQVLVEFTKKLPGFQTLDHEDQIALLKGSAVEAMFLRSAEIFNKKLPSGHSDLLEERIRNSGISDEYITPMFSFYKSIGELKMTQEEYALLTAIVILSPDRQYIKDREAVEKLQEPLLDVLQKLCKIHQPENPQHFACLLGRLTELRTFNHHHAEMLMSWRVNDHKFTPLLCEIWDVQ

For `CCCCCC1=CCCC1=O`, the call in [1], in assay [2], in assay [3], in assay [4], in assay [5] and in [6] was inactive. Besides, the outcome in assay [7], in assay [8], in assay [9], in assay [10], in assay [11] and in assay [12] was inactive. The compound was classed as inactive in [13], in assay [15], in [16], in assay [17], in [18] and in assay [19]. In addition, in [14], the concentration at half-maximal activity (AC50) is 148 µM (active).

For the compound `O=S(=O)(O)c1ccc(N=Nc2c(O)ccc3ccccc23)cc1`, the outcome in [1], in assay [2], in assay [3], in [4], in assay [6] and in [8] was inactive. The call in assay [9], in [10], in [12], in [13], in assay [14] and in [15] was inactive. Moreover, the call in assay [17], in assay [18] and in assay [19] was inactive. The AC50 in assay [5] was 33.5 µM (active); in [7] it was 7.83 µM (active); in assay [16], 3 µM (active).

With `CCCCC(CC)COS(=O)(=O)O` (stereo not drawn), the result in assay [1], in assay [2], in [3], in [4], in assay [5] and in [6] was inactive. In addition, the outcome in assay [7], in [8], in [9], in [10], in assay [11] and in assay [13] was inactive. Moreover, the compound was classed as inactive in [14], in assay [15], in [16], in assay [17], in assay [18] and in assay [19].

In the case of `C[Si](C)(C)N[Si](C)(C)C`, the outcome in assay [1], in assay [2], in assay [3], in assay [4], in assay [5] and in [6] was inactive. Further, the call in [7], in assay [8], in assay [9], in assay [10], in assay [12] and in [13] was inactive. Further, the call in assay [14], in assay [15], in assay [17], in assay [18] and in assay [19] was inactive.

In the case of `O=C(O)C(F)(F)C(F)(F)C(F)(F)C(F)(F)C(=O)O`, the outcome in assay [20], in assay [2], in [3], in assay [4], in assay [5] and in assay [6] was inactive. In addition, the compound was classed as inactive in [7], in assay [8], in assay [9], in assay [10], in [11] and in [12]. Further, the outcome in assay [13], in assay [14], in assay [15], in assay [17], in [18] and in [19] was inactive.

Regarding `CCCCC(C=O)CC` (stereo not drawn), the compound was classed as inactive in assay [1], in assay [2], in [3], in assay [4], in assay [5] and in [6]. Further, the result in assay [7], in assay [8], in assay [9], in [10], in assay [11] and in assay [12] was inactive. Also, the compound was classed as inactive in [13], in assay [15], in assay [16], in assay [17] and in [19].

Take `CCCCOC(=O)CCC(C)=O`: the compound was classed as inactive in assay [1], in assay [2], in assay [5], in assay [6], in assay [7] and in [8]. The compound was called inactive in assay [9], in assay [10], in assay [12], in assay [13], in assay [14] and in assay [15]. Further, the compound was called inactive in assay [16], in assay [17], in [18] and in assay [19].

Values taken from PubChem BioAssay (EPA / NIEHS).
